Experimental data as given in the supplement of paper PMC11732987, “Enantioselective OTUD7B fragment discovery through chemoproteomics screening and high-throughput optimisation” (Communications Chemistry, 2025).

Legend:
Experiment in all cases: log2 ratio of Biotin-Ahx-Ub-VS probe labelling (fragment/DMSO); higher = less target engagement (more negative = stronger competition), active = hit call of the paper (q ≤ 0.05, log2 ratio ≤ -1)
Settings in all cases: compound concentration: 200 uM; treatment time: 3 h
OTUD6B = target: T1, OTUD6B (UniProt Q8N6M0)
T1 sequence (whole entry): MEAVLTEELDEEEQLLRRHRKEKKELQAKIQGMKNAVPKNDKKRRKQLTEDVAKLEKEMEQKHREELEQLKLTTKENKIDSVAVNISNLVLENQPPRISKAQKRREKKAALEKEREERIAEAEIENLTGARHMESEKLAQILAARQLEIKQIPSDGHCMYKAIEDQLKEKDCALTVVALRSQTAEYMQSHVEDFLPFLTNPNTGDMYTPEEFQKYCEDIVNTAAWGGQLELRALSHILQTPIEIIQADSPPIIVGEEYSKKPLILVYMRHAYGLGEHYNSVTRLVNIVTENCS
Method in brief: (§1)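 The table lists average log2 ratios of fragment over vehicle, from an unpaired t-test on global-median-normalised Spectronaut label-free quantities. Proteins with ≥2 unique peptides were used. Samples were HEK293T lysate (495 µg) treated in triplicate with fragment at 200 µM or vehicle for 3 h, then with Biotin-Ahx-Ub-VS (0.5 µM final) for 1 h, with labelled DUBs NeutrAvidin-enriched and run by diaPASEF LC-MS/MS.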

OTUD7B = target: T2, OTUD7B (UniProt Q6GQQ9)
T2 sequence (whole entry): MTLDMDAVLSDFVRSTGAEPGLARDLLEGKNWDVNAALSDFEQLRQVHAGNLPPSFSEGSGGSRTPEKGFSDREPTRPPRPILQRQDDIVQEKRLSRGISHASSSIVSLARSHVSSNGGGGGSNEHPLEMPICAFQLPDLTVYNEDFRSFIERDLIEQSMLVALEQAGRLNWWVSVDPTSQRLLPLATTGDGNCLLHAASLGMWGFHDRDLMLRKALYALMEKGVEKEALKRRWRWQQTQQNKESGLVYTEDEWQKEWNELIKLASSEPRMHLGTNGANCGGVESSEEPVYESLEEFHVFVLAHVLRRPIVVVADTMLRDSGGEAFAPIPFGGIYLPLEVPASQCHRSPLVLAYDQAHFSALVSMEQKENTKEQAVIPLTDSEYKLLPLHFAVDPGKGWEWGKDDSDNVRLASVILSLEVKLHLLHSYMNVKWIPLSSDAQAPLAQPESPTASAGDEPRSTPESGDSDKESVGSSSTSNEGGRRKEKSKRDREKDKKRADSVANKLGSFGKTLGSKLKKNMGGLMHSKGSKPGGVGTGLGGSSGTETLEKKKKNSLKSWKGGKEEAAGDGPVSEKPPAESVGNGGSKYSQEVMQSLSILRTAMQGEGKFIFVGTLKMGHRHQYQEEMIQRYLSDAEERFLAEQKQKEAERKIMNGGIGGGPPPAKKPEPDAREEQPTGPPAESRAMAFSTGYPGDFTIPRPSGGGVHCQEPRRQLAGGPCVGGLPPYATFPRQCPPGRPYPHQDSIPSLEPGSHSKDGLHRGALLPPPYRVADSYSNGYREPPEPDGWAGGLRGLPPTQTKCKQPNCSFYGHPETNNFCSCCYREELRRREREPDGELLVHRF
Method in brief: as §1

PRPF8 = PRPF8 (UniProt Q6P2Q9)
Method in brief: as §1

PSMD7 = target: T3, PSMD7 (UniProt P51665)
T3 sequence (whole entry): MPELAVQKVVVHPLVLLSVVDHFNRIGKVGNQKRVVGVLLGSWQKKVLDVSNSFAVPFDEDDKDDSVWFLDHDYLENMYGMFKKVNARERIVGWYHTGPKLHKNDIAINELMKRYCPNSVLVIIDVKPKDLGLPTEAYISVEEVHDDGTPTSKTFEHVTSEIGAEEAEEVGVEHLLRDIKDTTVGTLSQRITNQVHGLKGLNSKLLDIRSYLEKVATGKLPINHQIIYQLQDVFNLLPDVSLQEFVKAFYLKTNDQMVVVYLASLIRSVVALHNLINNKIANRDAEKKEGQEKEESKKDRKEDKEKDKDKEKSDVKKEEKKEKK
Method in brief: as §1

UCHL1 = UCHL1 (UniProt P09936)
Sequence of UCHL1 (P09936 whole entry, looked up): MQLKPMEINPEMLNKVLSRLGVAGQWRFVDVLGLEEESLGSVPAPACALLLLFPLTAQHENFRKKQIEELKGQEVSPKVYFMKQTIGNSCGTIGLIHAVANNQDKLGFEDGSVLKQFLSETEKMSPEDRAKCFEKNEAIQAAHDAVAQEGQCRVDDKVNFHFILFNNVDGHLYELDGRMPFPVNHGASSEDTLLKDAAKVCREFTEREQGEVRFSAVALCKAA
Method in brief: as §1

UCHL3 = target: T4, UCHL3 (UniProt P15374)
T4 sequence (whole entry): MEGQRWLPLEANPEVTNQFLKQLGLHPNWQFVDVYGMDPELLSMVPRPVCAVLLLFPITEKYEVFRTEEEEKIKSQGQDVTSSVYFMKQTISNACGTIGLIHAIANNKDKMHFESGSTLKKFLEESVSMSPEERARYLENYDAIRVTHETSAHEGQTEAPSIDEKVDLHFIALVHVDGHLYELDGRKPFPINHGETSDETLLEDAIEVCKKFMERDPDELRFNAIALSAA
Method in brief: as §1

UCHL5 = target: T5, UCHL5 (UniProt Q9Y5K5)
T5 sequence (whole entry): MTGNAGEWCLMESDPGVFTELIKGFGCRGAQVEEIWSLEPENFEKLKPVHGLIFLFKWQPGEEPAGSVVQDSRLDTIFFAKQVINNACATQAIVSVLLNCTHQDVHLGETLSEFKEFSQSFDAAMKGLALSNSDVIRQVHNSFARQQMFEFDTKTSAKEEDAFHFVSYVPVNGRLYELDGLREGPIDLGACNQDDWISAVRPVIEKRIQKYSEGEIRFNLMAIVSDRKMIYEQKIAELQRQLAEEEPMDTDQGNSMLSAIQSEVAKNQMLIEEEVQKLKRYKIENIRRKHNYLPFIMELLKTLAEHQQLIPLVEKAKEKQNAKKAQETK
Method in brief: as §1

USP10 = USP10 (UniProt Q14694)
Sequence of USP10 (Q14694 whole entry): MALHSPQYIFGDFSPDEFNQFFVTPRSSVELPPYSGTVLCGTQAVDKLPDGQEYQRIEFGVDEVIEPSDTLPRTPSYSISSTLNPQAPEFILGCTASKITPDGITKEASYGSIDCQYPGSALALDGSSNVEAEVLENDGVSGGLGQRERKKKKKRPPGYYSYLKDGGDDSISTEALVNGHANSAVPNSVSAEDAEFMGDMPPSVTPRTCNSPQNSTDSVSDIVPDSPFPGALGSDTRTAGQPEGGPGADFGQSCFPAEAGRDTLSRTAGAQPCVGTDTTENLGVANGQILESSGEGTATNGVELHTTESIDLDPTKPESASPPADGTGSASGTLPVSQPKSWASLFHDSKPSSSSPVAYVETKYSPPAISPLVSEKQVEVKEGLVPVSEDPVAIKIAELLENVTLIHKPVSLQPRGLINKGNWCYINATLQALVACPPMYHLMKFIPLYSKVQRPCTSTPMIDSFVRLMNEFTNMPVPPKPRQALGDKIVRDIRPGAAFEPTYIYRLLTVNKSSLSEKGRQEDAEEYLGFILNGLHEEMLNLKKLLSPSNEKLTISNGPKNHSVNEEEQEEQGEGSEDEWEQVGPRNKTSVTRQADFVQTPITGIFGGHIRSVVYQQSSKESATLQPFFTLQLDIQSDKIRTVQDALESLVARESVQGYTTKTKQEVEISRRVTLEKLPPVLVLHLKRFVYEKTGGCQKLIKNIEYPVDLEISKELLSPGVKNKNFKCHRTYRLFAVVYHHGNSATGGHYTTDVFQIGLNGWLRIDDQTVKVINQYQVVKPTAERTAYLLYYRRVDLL
Method in brief: as §1

USP15 = target: T6, USP15 (UniProt Q9Y4E8)
T6 sequence (whole entry): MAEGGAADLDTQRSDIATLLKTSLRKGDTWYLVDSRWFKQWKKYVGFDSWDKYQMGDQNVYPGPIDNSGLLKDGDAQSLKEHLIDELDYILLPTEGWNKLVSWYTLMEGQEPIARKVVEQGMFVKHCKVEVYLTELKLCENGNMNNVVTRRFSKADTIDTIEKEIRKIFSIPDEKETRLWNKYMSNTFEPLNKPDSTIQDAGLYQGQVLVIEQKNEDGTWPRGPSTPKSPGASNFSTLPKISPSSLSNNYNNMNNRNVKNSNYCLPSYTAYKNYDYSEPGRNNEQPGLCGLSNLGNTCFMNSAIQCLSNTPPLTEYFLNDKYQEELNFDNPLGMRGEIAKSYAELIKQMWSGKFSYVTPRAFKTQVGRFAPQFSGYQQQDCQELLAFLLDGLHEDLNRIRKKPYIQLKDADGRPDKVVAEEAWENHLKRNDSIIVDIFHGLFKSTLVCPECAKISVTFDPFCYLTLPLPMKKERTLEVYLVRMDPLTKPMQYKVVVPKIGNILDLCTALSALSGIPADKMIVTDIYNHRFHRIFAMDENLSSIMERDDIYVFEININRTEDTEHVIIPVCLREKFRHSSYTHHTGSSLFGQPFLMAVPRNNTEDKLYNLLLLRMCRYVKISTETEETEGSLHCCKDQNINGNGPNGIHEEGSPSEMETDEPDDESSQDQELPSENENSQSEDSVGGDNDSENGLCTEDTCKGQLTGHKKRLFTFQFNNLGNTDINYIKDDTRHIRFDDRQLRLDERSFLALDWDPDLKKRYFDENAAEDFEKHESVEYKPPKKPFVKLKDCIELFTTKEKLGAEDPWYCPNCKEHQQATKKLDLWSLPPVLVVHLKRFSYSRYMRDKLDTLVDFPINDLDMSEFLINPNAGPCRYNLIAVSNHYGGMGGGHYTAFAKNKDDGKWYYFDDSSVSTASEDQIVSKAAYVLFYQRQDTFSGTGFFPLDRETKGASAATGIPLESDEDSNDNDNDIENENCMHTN
Method in brief: as §1

USP16 = USP16 (UniProt Q9Y5T5)
Sequence of USP16 (Q9Y5T5 whole entry, looked up): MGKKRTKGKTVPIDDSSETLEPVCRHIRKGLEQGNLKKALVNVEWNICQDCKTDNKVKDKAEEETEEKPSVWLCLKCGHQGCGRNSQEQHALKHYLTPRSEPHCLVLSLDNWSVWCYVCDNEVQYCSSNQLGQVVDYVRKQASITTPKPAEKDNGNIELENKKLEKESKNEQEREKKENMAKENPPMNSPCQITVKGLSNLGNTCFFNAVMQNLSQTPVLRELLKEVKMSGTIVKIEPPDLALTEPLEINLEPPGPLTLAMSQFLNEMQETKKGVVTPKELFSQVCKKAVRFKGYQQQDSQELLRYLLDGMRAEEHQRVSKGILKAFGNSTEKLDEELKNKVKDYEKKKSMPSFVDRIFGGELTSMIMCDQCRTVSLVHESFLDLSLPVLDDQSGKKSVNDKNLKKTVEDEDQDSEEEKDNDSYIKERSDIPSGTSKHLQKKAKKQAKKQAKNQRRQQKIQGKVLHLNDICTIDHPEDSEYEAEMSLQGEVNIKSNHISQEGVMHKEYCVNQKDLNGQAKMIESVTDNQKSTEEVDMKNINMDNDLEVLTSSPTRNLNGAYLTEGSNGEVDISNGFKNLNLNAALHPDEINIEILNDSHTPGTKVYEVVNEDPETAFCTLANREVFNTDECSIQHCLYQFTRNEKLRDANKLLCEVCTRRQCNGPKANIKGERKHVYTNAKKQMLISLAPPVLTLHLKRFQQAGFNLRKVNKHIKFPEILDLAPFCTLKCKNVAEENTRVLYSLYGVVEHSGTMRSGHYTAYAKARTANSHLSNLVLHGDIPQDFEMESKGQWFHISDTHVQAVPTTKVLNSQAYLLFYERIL
Method in brief: as §1

Measured: log2 ratio of Biotin-Ahx-Ub-VS probe labelling

Cc1ccc(-c2nnc(C)[nH]2)c(NC(=O)CCl)c1
inactive: OTUD6B -0.00419 | OTUD7B -0.183 | PRPF8 -0.0454 | PSMD7 -0.177 | UCHL3 0.176 | UCHL5 -0.152 | USP10 0.0193 | USP15 -0.0491 | USP16 0.114
active: UCHL1 -1.14
